Test results as given in PubChem BioAssay (EPA / NIEHS).
Records with an inconclusive call do not appear. Activity calls are given as the source filed them. The calls were made as follows, unless noted: active = hit-call score of the fitted dose curve at least 0.9, where 1 is the maximum; inactive = score below 0.9.

Tests used:
[1] = ATG_TAL_CIS: Attagene CIS-FACTORIAL HepG2 Assay for human TAL Basal Promoter (AID 2282966); settings: HepG2 Attagene cis-factorial TAL promoter reporter; actives raise or lower the signal;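 also: background control endpoint measuring basal TAL promoter reporter mRNA not a specific factor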
In short: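 Basal-promoter background-control endpoint from a multiplexed HepG2 reporter panel. Cells were exposed 24 h, then reporter mRNA was read by RT-PCR/CE fluorescence and fitted in both directions relative to DMSO.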

[2] = ATG_TGFb_CIS: Attagene CIS-FACTORIAL HepG2 Assay for human Transforming Growth Factor (TGF) (AID 2282967); settings: HepG2 Attagene CIS TGFb reporter, mRNA transcription; actives raise or lower the signal
In short: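 Liver HepG2 line, cis-factorial reporter panel, 24 h dosing. Quantitation: RT-PCR products labeled with 6-FAM, cut with HpaI, resolved by capillary electrophoresis; DMSO-referenced bidirectional analysis.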

[3] = ATG_VDRE_CIS: Attagene CIS-FACTORIAL HepG2 Assay for human Vitamin D Receptor Element (VDRE) (AID 2282968); settings: HepG2 VDRE cis-reporter transcription, actives raise or lower the signal
In short: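 Compounds were applied for 24 h to HepG2 cells transfected with promoter-regulated reporter units. Total RNA was reverse-transcribed, and reporter amplicons were fluorescently labelled and sized by capillary electrophoresis.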

[4] = biological target: Nuclear receptor subfamily 1 group I member 3 (Homo sapiens) (UniProt Q14994); experiment: ATG_CAR_TRANS: Attagene TRANS-FACTORIAL HepG2 Assay for human Constitutive Androstane Receptor (CAR) (AID 2282969; active = hit-call score of the fitted dose curve at least 0.9, where 1 is the maximum;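 also: activators raise reporter mRNA above DMSO so AC50 marks induction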); settings: HepG2 Attagene TRANS-FACTORIAL CAR reporter
Nuclear receptor subfamily 1 group I member 3 (Homo sapiens), sequence (Q14994 whole entry, looked up, the tested form may be a part): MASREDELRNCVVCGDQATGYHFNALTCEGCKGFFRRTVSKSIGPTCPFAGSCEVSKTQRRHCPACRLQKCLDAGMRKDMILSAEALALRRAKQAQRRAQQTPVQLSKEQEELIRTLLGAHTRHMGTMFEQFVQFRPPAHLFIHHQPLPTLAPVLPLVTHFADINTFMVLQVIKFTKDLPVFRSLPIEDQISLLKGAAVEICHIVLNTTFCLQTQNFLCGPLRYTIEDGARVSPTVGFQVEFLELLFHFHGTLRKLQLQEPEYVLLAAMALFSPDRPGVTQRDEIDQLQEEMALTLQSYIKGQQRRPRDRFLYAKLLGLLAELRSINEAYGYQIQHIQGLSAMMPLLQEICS
In short: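 Transiently transfected HepG2, multiplex TRANS reporters (CAR-Gal4 chimera driving GAL4-UAS reporter). 24 h dosing. Readout: reporter transcript by RT-PCR + capillary electrophoresis, fluorescence intensity; positive direction vs DMSO.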

[5] = biological target: Estrogen receptor (Homo sapiens) (UniProt P03372); experiment: ATG_ERa_TRANS: Attagene TRANS-FACTORIAL HepG2 Assay for human Estrogen Receptor alpha (ERa) (AID 2282970; active = hit-call score of the fitted dose curve at least 0.9, where 1 is the maximum); settings: HepG2 Attagene TRANS ERa GAL4 reporter, mRNA
Estrogen receptor (Homo sapiens), sequence (P03372 whole entry, looked up, the tested form may be a part): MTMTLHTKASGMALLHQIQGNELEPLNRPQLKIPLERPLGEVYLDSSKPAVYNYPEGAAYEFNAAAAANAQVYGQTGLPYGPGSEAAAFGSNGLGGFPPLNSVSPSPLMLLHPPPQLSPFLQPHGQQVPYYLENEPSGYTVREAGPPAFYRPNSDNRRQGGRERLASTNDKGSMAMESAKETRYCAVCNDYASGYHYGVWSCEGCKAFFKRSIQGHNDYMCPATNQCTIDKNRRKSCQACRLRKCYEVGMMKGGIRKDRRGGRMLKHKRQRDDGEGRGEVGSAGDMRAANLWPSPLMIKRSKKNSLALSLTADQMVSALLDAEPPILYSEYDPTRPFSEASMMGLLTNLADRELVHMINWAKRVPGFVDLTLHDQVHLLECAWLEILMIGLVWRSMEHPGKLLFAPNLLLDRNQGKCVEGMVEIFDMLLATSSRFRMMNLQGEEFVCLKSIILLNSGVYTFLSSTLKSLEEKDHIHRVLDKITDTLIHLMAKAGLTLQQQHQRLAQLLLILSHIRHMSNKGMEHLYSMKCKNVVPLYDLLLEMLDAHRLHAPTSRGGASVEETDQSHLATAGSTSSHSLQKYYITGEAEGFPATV
In short: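 Gal4-fusion ERa transactivation, measured as reporter transcript level in transiently transfected HepG2 cells. Exposure 24 h; RT-PCR plus capillary electrophoresis with fluorescence detection.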

[6] = biological target: X-box-binding protein 1 (Homo sapiens) (UniProt P17861); experiment: ATG_Xbp1_CIS: Attagene CIS-FACTORIAL HepG2 Assay for human X-box Binding Protein 1 (XBP1) (AID 2282972); settings: HepG2 XBP1 cis-element reporter, Attagene multiplex; actives raise or lower the signal
X-box-binding protein 1 (Homo sapiens), sequence (P17861 whole entry, looked up): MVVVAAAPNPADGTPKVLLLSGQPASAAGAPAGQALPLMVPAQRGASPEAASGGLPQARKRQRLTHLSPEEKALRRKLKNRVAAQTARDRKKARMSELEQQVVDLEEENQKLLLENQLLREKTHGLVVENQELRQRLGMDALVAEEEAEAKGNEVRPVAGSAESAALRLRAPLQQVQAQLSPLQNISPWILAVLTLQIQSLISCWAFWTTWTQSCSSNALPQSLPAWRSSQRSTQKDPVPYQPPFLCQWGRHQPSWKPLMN
In short: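 Human hepatoma HepG2, cis-element reporter system, 24 h treatment; mRNA quantified by RT-PCR/CE fluorescence; fit relative to DMSO.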

[7] = biological target: Androgen receptor (Homo sapiens) (UniProt P10275); experiment: ATG_AR_TRANS: Attagene TRANS-FACTORIAL HepG2 Assay for human Androgen Receptor (AR) (AID 2282973; active = hit-call score of the fitted dose curve at least 0.9, where 1 is the maximum); settings: HepG2 Attagene TRANS-FACTORIAL AR reporter transcription
Androgen receptor (Homo sapiens), sequence (P10275 whole entry, looked up, the tested form may be a part): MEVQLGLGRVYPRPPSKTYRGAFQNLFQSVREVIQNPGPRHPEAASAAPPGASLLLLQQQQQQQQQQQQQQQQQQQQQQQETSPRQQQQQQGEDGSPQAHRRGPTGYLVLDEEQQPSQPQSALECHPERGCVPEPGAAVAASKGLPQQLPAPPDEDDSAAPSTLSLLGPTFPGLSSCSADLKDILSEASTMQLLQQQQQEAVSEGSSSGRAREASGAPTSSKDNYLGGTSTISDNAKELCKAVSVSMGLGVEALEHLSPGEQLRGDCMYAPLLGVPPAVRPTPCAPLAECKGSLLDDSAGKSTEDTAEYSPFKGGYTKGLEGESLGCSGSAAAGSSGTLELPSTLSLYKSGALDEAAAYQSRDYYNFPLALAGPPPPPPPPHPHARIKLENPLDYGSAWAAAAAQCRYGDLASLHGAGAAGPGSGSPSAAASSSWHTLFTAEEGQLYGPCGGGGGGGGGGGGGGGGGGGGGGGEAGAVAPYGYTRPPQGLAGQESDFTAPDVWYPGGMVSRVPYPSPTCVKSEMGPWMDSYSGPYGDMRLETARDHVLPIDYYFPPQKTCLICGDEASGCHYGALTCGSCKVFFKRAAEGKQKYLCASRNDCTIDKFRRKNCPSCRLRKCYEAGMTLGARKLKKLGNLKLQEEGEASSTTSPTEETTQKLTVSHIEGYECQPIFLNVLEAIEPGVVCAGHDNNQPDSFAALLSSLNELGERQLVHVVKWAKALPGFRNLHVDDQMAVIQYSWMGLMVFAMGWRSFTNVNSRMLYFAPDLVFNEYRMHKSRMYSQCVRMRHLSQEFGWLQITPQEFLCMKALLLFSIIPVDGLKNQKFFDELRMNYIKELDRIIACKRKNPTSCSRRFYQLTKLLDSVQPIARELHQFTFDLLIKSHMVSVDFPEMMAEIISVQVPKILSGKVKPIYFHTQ
In short: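 HepG2 cells transiently transfected with AR-Gal4 chimera and GAL4-UAS reporter units; chemical exposure 24 h. Reporter mRNA quantified by RT-PCR with fluorescent labelling and capillary electrophoresis; gain-of-signal fitted against DMSO.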

[8] = biological target: Steroid hormone receptor ERR1 (Homo sapiens) (UniProt P11474); experiment: ATG_ERRa_TRANS: Attagene TRANS-FACTORIAL HepG2 Assay for human Estrogen-Related Receptor alpha (ERRa) (AID 2282971; active = hit-call score of the fitted dose curve at least 0.9, where 1 is the maximum); settings: HepG2 Attagene TRANS reporter, ERRa transactivation
Steroid hormone receptor ERR1 (Homo sapiens), sequence (P11474 whole entry, looked up, the tested form may be a part): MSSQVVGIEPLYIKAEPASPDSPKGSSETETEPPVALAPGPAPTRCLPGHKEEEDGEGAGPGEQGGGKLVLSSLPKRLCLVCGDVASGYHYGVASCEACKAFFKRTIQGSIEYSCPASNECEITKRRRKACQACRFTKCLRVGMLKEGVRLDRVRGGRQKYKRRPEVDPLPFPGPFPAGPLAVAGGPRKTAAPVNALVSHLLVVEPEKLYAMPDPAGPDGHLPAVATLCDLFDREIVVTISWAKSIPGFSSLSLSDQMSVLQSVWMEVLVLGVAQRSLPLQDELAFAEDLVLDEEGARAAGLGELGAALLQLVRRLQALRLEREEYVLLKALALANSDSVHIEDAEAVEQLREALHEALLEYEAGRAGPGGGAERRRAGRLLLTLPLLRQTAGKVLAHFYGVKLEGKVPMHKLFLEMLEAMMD
In short: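 HepG2 cells transiently transfected with GAL4-UAS reporter units and chimeric NR-Gal4 constructs; after 24 hour compound incubation, reporter mRNA quantified by RT-PCR, fluorescent labelling and capillary electrophoresis, gain of signal versus DMSO.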

[9] = ATG_M_19_TRANS: Attagene TRANS-FACTORIAL HepG2 Assay for M19 Transcription Factor (Internal Marker) (AID 2282974; active = hit-call score of the fitted dose curve at least 0.9, where 1 is the maximum); settings: HepG2 Attagene TRANS-FACTORIAL M19 internal marker reporter
In short: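 Cells: human HepG2, transiently transfected with multiplexed reporter transcription units. Exposure: 24 h. Detection: RT-PCR of reporter mRNA with capillary electrophoresis. Analysis: gain-of-signal vs DMSO.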

[10] = ATG_GAL4_TRANS: Attagene TRANS-FACTORIAL HepG2 Assay for GAL4 (Internal Marker) (AID 2282976; active = hit-call score of the fitted dose curve at least 0.9, where 1 is the maximum); settings: HepG2 Attagene TRANS GAL4 internal marker reporter
In short: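 Background-control readout: GAL4-UAS reporter transcript in transiently transfected HepG2 cells after 24 h compound exposure. Measured by RT-PCR, 6-FAM primer extension, HpaI digest and capillary electrophoresis; gain-of-signal fit versus DMSO.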

Measured: AC50

Clc1ccc(Oc2ccccc2)cc1
active: [5] 41.7 µM
not listed: [8] | [9] | [10]
inactive: all other assays above

c1nc[nH]n1
inactive: [1] | [2] | [3] | [4] | [6]
active: [5] 24.8 µM

CC(C)Nc1ccc(Nc2ccccc2)cc1
active: [3] 3.68 µM | [5] 8.77 µM
not listed: [7] | [10]
inactive: all other assays above

c1ccc(OP(Oc2ccccc2)Oc2ccccc2)cc1
active: [5] 74.9 µM
not listed: [7] | [8] | [10]
inactive: all other assays above

CC1(C)CN=C(NN=C(/C=C/c2ccc(C(F)(F)F)cc2)/C=C/c2ccc(C(F)(F)F)cc2)NC1
inactive: [3] | [4] | [6] | [9]
active: [1] 4.22 µM | [2] 11.1 µM | [5] 4.59 µM

CCOP(=O)(O)C(N)=O
not listed: [7] | [8] | [10]
inactive: all other assays above

ClC1=C(Cl)C2(Cl)C3C(Cl)C(Cl)CC3C1(Cl)C2(Cl)Cl (stereo unspecified)
active: [3] 3.76 µM | [5] 13.4 µM
inactive: [1] | [2] | [4] | [6] | [7]

Nc1ccc(Sc2ccc(N)cc2)cc1
active: [3] 62.9 µM | [5] 7.99 µM
not listed: [7] | [10]
inactive: all other assays above

C/C(=N\NC(=O)Nc1cc(F)cc(F)c1)c1ncccc1C(=O)O
not listed: [7] | [8] | [10]
inactive: all other assays above

O=S(=O)(F)C(F)(F)C(F)(F)C(F)(F)C(F)(F)C(F)(F)C(F)(F)C(F)(F)C(F)(F)F
not listed: [10]
inactive: all other assays above

CCOP(=S)(NC(C)C)Oc1ccccc1C(=O)OC(C)C (stereo unspecified)
active: [3] 1.5 µM | [5] 3.51 µM
inactive: [1] | [2] | [4] | [8] | [6]

[N-]=[N+]=[N-]
inactive: [1] | [2] | [3] | [4] | [5] | [6]

COP(N)(=S)OC
inactive: all assays above
